The panel holds about 83,000 compounds, 20% with a hit somewhere; the sample as a whole holds those more often.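 Growth was measured after 48 h exposure to one concentration of compound in 96-well plates. Values under 10 count as active.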 Calls of active or inactive are those of the source.

For the test, the system named is MDA-MB-468 breast. Description: NCI-60 one-dose screen, 48 h (100 = growth as untreated, 0 = no growth, -100 = all killed). The note with it: 10 µM unless noted.
For `CCCCCCc1cc2cc(-c3nc4ccccc4[nH]3)c(=Nc3ccccc3C)oc2cc1O`, the growth was -5.99% (active). Regarding `O=C(O)c1ccc(-n2cc(/C=N/Nc3ccc(F)cc3)c(-c3cc4ccccc4oc3=O)n2)cc1`, the growth is 119% (inactive).

With `CN(C)Cc1ccc(NC(=O)c2cncc(C#Cc3cnc(N)c4ncccc34)c2)cc1C(F)(F)F`, the growth is 84% (inactive).

The values are drawn from PubChem BioAssay (NCI).
